# PubChem BioAssay (NCATS)
# Inconclusive results are not listed. Calls of active or inactive are those of the source. Calls follow the shape of the dose curve; as a rule, active = well fitted cell-killing curve with a large enough effect; inconclusive = small, poorly fitted or top-dose-only effect, or effect the other way, or another doubt; inactive = no such curve, though single readings can be large or run the other way. *1 amine or outer side, *2 acyl side, *3 side chain or, on linkers, in order; H or OH if unused. Where a SMILES comes first, the peptide text is derived from it. Bridges are numbered along the chain shown (N, C = ends). Roman numbers before positions name the chains, in order. [ ]: non-standard residue; d: D form. ξ: configuration not given here. Actinocin(9to1) = Cc1c2oc3c(C)ccc(C(=O)[*:1])c3nc-2c(C(=O)[*:2])c(N)c1=O; ξNMeV = CNC(C(=O)O)C(C)C; ξV = CC(C)C(N)C(=O)O; Sar = CNCC(=O)O
# Assay: Identifying Small Molecule Inhibitors of Pancreatic Cancer Stem Cells (Panc1, Adherent) (AID 1259362)
# Conditions: Potency: viability; series mostly up to 46.1 µM
# Procedure, shortened: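 After a 4 h attachment period, compounds were pinned into wells and cultures held 48 h under standard incubator conditions. Viability was then measured as CellTiter-Glo luminescence following 10 min at room temperature.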
# Potency is read from the fitted curve at half-maximal effect.
row,Compound,Potency
1,CC(NC(=O)Cc1cc(F)cc(F)c1)C(=O)NC(C(=O)OC(C)(C)C)c1ccccc1 (stereo not drawn),inactive
2,"Cc1c2oc3c(C)ccc(C(=O)N[C@@H]4C(=O)NC(C(C)C)C(=O)N5CCC[C@H]5C(=O)N(C)CC(=O)N(C)C(C(C)C)C(=O)O[C@@H]4C)c3nc-2c(C(=O)N[C@@H]2C(=O)NC(C(C)C)C(=O)N3CCC[C@H]3C(=O)N(C)CC(=O)N(C)C(C(C)C)C(=O)O[C@@H]2C)c(N)c1=O (stereo partly drawn) (I: T[ξV]P[Sar][ξNMeV] / II: T[ξV]P[Sar][ξNMeV]; ester I:1-I:C, II:1-II:C; linker I:N-II:N via Actinocin(9to1))",13.2 nM (active)
3,CCC1(O)CC2CN(CCc3c([nH]c4ccccc34)[C@@](C(=O)OC)(c3cc4c(cc3OC)N(C=O)[C@H]3[C@](O)(C(=O)OC)[C@H](OC(C)=O)[C@]5(CC)C=CCN6CC[C@]43[C@@H]65)C2)C1 (stereo partly drawn),2.6 nM (active)
4,O=c1cc(C2=CC=CC3Sc4ccccc4SC23)oc(N2CCOCC2)c1 (stereo not drawn),inactive
5,CN(NC(=O)CC(=O)NN(C)C(=S)c1ccccc1)C(=S)c1ccccc1,inactive
6,NC(=O)Nc1cc(-c2ccc(CN3CCOCC3)c(F)c2)sc1C(=O)N[C@H]1CCCNC1,833 nM (active)
7,CC[C@@H](C(=O)O)C1CC[C@H](C)C([C@@H](C)[C@H](O)[C@H](C)C(=O)[C@H](CC)C2O[C@]3(C=C[C@@H](O)[C@]4(CC[C@@](C)(C5CC[C@](O)(CC)[C@H](C)O5)O4)O3)[C@H](C)C[C@@H]2C)O1 (stereo partly drawn),7430 nM (active)
8,CCOc1cc2ncc(C#N)c(Nc3ccc(OCc4ccccn4)c(Cl)c3)c2cc1NC(=O)/C=C/CN(C)C,2640 nM (active)
